A short description of assay [1]: ATG_E_Box_CIS: Attagene CIS-FACTORIAL HepG2 Assay for human Enhancer Box (E-box) (AID 2282936). Conditions: HepG2 E-box cis-reporter transcription, actives raise or lower the signal. Summed up:
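Multiplexed CIS reporter system in transiently transfected HepG2 cells measures native transcription factor activity. Reporter RNA after 24 h exposure is profiled by RT-PCR-capillary electrophoresis.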

A short description of assay [2]: ATG_M_61_CIS: Attagene CIS-FACTORIAL HepG2 Assay for M61 Transcription Factor (Internal Marker) (AID 2282937). The settings on record: HepG2 Attagene CIS-FACTORIAL M61 internal marker reporter; actives raise or lower the signal. Put shortly: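 Readout is reporter mRNA by RT-PCR, fluorescent primer extension and capillary electrophoresis, with gain or loss fitted relative to DMSO. Transfected HepG2 cells carrying endogenous-TF-driven cis reporters were exposed to chemicals for 24 hours.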

Assay [3] in a line: ATG_EGR_CIS: Attagene CIS-FACTORIAL HepG2 Assay for human Early Growth Response 1 (EGR1) (AID 2282938). Conditions: HepG2 Attagene CIS-FACTORIAL EGR reporter mRNA; actives raise or lower the signal. Put shortly: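 After 24 h compound exposure, RNA from reporter-transfected HepG2 cells was reverse-transcribed, PCR-amplified, fluorescently labelled and resolved by capillary electrophoresis. EGR1 reporter transcript changes, up or down, were fitted against DMSO, reflecting endogenous transcription-factor activity.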

The nature of assay [4]: ATG_ERE_CIS: Attagene CIS-FACTORIAL HepG2 Assay for Estrogen Response Element (ERE) (AID 2282940). The settings on record: HepG2 ERE cis-reporter, Attagene RNA transcript; actives raise or lower the signal. Summed up:
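Readout: reporter mRNA induction by RT-PCR, FAM-labelled primer extension, HpaI digestion and capillary electrophoresis, 24 h after dosing transfected HepG2 cells. Endogenous transcription factors act on cis-element-regulated reporters. Gain or loss fitted against DMSO.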

A short description of assay [5]: ATG_Ets_CIS: Attagene CIS-FACTORIAL HepG2 Assay for human Erythroblast Transformation Specific (ETS) (AID 2282941). The settings on record: HepG2 ETS cis-reporter transcription, actives raise or lower the signal. Put shortly: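 HepG2 cells transiently transfected with cis-promoter reporter transcription units were dosed for 24 h; reporter mRNA was measured by RT-PCR, 6-FAM primer extension, HpaI digestion and capillary electrophoresis, with bidirectional fitting against DMSO baseline.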

The target of assay [6] is Hepatocyte nuclear factor 3-beta (Homo sapiens) (UniProt Q9Y261). Briefly: ATG_FoxA2_CIS: Attagene CIS-FACTORIAL HepG2 Assay for human Forkhead box A2 (FOXA2) (AID 2282942). Conditions: HepG2 cis-reporter transcription factor activity, 24 h; actives raise or lower the signal. Summed up:
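Endogenous transcription factor activity is captured via cis-element-driven reporter transcripts in transfected HepG2. Total RNA taken at 24 h post-dosing; labelled RT-PCR products resolved by capillary electrophoresis. Gain or loss fitted versus DMSO.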

The nature of assay [7]: ATG_FoxO_CIS: Attagene CIS-FACTORIAL HepG2 Assay for human Forkhead box O (FoxO) (AID 2282943). The settings on record: HepG2 Attagene cis-reporter, FoxO element, mRNA; actives raise or lower the signal. Summed up:
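Values reflect reporter mRNA induction or loss in HepG2 cells 24 h post-dosing, fitted bidirectionally with DMSO as negative control and baseline. Detection used RT-PCR and fluorescence capillary electrophoresis.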

Assay [8] in a line: ATG_GATA_CIS: Attagene CIS-FACTORIAL HepG2 Assay for human GATA Binding Protein (AID 2282944). The settings on record: HepG2 GATA cis-element reporter, Attagene multiplex mRNA; actives raise or lower the signal. Summed up:
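Read-out: fluorescent reporter mRNA fragments resolved by capillary electrophoresis after RT-PCR. Human liver HepG2 cells carried transiently transfected cis-regulated reporter constructs; chemicals incubated 24 h; gain or loss of signal fitted relative to DMSO.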

The nature of assay [9]: ATG_GLI_CIS: Attagene CIS-FACTORIAL HepG2 Assay for human Zinc Finger Protein GLI1 (AID 2282945). The settings on record: HepG2, Attagene cis-factorial reporter mRNA, GLI element; actives raise or lower the signal. Summed up: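 HepG2 cells transiently transfected with cis-promoter multiplexed reporter units report endogenous transcription factor activity. After 24 h chemical exposure, reporter mRNA was quantified by RT-PCR, 6-FAM labelling, HpaI digestion and capillary electrophoresis, with bidirectional fitting against DMSO.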

Assay [10] deals with Bile acid receptor (Homo sapiens) (UniProt Q96RI1). Briefly: ATG_IR1_CIS: Attagene CIS-FACTORIAL HepG2 Assay for human Nuclear Receptor Subfamily 1 Group H Member 4 (NR1H4), IR1 submotif (AID 2282946). Conditions: IR1 reporter transcription, actives raise or lower the signal. Summed up: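 Transient MRTU transfection, HepG2; 24 h dosing; RNA → RT-PCR → 6-FAM primer extension → HpaI digest → capillary electrophoresis fluorescence. Gain/loss of signal fitted relative to DMSO.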

The nature of assay [11]: ATG_ISRE_CIS: Attagene CIS-FACTORIAL HepG2 Assay for human Interferon Regulatory Factor 1 (IRF1) binding to an Interferon-Stimulated Response Element (ISRE) (AID 2282948). The settings on record: HepG2 ISRE cis-reporter (Attagene), mRNA transcription readout; actives raise or lower the signal. Summed up: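 HepG2 cells transiently transfected with multiplexed cis-promoter reporter units; after 24 h compound exposure, reporter mRNA quantified by RT-PCR, FAM labelling, HpaI digestion and capillary electrophoresis. Bidirectional fit versus DMSO baseline.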

A short description of assay [12]: ATG_M_32_CIS: Attagene CIS-FACTORIAL HepG2 Assay for M32 Transcription Factor (Internal Marker) (AID 2282949).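 Note: background control marker of the multiplexed CIS panel rather than a real target.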 Conditions: HepG2 Attagene cis-factorial M32 reporter, mRNA; actives raise or lower the signal. Summed up:
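Fluorescent capillary electrophoresis peaks of HpaI-digested, FAM-labelled RT-PCR reporter products give the signal. Source: transiently transfected human liver HepG2 cells, 24 h after chemical dosing; bidirectional fitting against DMSO.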

Assay [13] in a line: ATG_M_06_CIS: Attagene CIS-FACTORIAL HepG2 Assay for M06 Transcription Factor (Internal Marker) (AID 2282950). The settings on record: HepG2 Attagene CIS-FACTORIAL M06 internal marker reporter; actives raise or lower the signal. Put shortly: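 Terse: HepG2, transient MRTU transfection (FuGene 6), 24 h dosing; total RNA, oligo(dT) RT, PCR, FAM label, HpaI cut, capillary electrophoresis; bidirectional fit vs DMSO baseline; background-control endpoint.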

In assay [14] the target is Hypoxia-inducible factor 1-alpha (Homo sapiens) (UniProt Q16665). Briefly: ATG_HIF1a_CIS: Attagene CIS-FACTORIAL HepG2 Assay for human Hypoxia Inducible Factor 1 (HIF1A) (AID 2282951). The settings on record: HepG2 Attagene cis-factorial HIF1a reporter transcription; actives raise or lower the signal. Summed up: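 Activity is fitted in both directions relative to DMSO. Reporter transcripts are read by RT-PCR, fluorescent primer extension and capillary electrophoresis after 24 h chemical treatment. The cells are HepG2 carrying transiently transfected cis-element-driven reporter units responding to endogenous factors.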

Assay [15] addresses Hepatocyte nuclear factor 6 (Homo sapiens) (UniProt Q9UBC0). Briefly: ATG_HNF6_CIS: Attagene CIS-FACTORIAL HepG2 Assay for human Hepatocyte Nuclear Factor 6 (HNF6) (AID 2282952). Conditions: HepG2 Attagene cis-factorial HNF6 reporter transcription; actives raise or lower the signal. Put shortly:
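Reporter mRNA induction or loss in HepG2 after 24 h exposure; transient cis-MRTU transfection; fragments quantified by capillary electrophoresis; bidirectional analysis, DMSO as negative control.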

Assay [16] concerns the target Heat shock factor protein 1 (Homo sapiens) (UniProt Q00613). Briefly: ATG_HSE_CIS: Attagene CIS-FACTORIAL HepG2 Assay for human Heat Shock Transcription Factor 1 (HSE) (AID 2282953). The settings on record: HepG2 HSE cis-reporter, Attagene RNA transcription; actives raise or lower the signal. Put shortly: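 Read-out: fluorescence of reporter-specific RT-PCR fragments separated by capillary electrophoresis. HepG2 carrying transfected cis-element reporter units; 24 h dosing; activity fitted in both directions relative to DMSO baseline.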

Assay [17] is described as follows: ATG_MRE_CIS: Attagene CIS-FACTORIAL HepG2 Assay for human Metal Responsive Element (MRE) (AID 2282954). The settings on record: HepG2 MRE cis-reporter transcription, Attagene multiplex; actives raise or lower the signal. Put shortly:
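Step one: transfect HepG2 with cis-regulated reporter units. Step two: dose 24 h. Step three: isolate RNA, RT-PCR, 6-FAM label, HpaI digest, capillary electrophoresis. Fit bidirectionally to DMSO.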

Assay [18] in a line: ATG_GRE_CIS: Attagene CIS-FACTORIAL HepG2 Assay for human Glucocorticoid Response Elements (GRE) (AID 2282947). Conditions: HepG2 GRE cis-reporter, Attagene multiplex mRNA; actives raise or lower the signal. Put shortly:
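Following 24 h chemical exposure of transiently transfected HepG2 cells, total RNA was reverse-transcribed and reporter cDNA amplified, fluorescently labelled and sized by capillary electrophoresis. Signal gain or loss was fitted relative to DMSO vehicle.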

A short description of assay [19]: ATG_M_19_CIS: Attagene CIS-FACTORIAL HepG2 Assay for M19 Transcription Factor (Internal Marker) (AID 2282939). The settings on record: HepG2 Attagene CIS-FACTORIAL M19 internal marker reporter; actives raise or lower the signal. Summed up: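 Readout: fluorescent reporter-transcript fragments by capillary electrophoresis after RT-PCR. Human HepG2 liver cells carried transfected MRTU constructs reporting endogenous transcription-factor activity; exposure 24 h. Gain or loss of signal fitted relative to DMSO.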

Active and inactive are the calls of the source. Rule for the calls: active = hit-call score of the fitted dose curve at least 0.9, where 1 is the maximum; inactive = score below 0.9.

Bile acid receptor (Homo sapiens), sequence (Q96RI1 whole entry, looked up): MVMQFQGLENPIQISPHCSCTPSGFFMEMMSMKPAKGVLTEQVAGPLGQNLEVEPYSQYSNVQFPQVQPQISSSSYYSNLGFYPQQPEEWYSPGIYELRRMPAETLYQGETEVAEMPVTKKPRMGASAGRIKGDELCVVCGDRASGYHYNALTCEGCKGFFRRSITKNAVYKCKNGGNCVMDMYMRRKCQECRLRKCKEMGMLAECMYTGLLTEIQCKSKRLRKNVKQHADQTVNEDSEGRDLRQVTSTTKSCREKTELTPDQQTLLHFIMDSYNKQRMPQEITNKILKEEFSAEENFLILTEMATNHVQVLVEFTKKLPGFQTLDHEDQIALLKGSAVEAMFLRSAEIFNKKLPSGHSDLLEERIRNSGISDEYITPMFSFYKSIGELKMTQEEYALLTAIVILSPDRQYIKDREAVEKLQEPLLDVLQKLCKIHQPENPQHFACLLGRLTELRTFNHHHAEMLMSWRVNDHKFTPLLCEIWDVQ
Hepatocyte nuclear factor 6 (Homo sapiens), sequence (Q9UBC0 whole entry, looked up, the tested form may be a part): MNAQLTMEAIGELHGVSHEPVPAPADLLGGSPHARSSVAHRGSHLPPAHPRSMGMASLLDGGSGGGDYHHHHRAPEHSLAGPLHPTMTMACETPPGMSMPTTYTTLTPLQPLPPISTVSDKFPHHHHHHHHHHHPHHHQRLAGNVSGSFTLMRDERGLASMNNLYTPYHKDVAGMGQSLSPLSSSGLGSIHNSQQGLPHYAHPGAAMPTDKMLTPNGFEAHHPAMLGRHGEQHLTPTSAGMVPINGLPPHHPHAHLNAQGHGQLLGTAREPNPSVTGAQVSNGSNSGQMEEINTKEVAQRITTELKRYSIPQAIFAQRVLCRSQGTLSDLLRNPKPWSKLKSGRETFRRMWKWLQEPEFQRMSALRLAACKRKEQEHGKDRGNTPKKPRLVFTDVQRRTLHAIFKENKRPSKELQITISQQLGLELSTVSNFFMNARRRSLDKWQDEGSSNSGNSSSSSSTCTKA
Hepatocyte nuclear factor 3-beta (Homo sapiens), sequence (Q9Y261 whole entry, looked up): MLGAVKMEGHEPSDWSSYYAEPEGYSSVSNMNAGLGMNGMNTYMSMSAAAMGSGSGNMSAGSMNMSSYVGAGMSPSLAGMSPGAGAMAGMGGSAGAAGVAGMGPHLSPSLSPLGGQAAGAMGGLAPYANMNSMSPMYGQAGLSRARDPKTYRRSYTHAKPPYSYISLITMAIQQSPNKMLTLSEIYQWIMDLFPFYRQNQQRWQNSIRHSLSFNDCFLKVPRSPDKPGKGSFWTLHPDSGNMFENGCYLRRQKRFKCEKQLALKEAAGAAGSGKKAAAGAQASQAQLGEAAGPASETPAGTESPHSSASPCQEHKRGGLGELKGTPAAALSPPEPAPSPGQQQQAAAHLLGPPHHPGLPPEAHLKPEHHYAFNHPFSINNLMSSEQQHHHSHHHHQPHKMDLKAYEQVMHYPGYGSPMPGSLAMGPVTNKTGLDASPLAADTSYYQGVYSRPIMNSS
Heat shock factor protein 1 (Homo sapiens), sequence (Q00613 whole entry, looked up, the tested form may be a part): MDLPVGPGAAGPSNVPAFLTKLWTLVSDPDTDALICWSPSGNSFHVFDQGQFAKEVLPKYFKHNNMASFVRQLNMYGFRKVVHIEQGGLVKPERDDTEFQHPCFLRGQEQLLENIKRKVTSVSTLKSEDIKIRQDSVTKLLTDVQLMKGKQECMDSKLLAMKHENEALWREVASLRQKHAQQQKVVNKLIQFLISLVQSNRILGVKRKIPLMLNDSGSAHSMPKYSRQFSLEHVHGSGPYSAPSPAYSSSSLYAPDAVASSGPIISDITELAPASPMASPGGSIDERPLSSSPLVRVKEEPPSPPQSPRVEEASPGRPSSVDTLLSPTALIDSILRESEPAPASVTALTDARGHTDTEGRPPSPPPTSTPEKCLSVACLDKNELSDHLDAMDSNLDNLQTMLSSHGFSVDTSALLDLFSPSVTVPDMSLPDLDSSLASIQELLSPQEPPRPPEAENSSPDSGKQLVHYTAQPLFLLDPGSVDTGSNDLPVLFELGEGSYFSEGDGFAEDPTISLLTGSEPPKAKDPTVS
Hypoxia-inducible factor 1-alpha (Homo sapiens), sequence (Q16665 whole entry, looked up): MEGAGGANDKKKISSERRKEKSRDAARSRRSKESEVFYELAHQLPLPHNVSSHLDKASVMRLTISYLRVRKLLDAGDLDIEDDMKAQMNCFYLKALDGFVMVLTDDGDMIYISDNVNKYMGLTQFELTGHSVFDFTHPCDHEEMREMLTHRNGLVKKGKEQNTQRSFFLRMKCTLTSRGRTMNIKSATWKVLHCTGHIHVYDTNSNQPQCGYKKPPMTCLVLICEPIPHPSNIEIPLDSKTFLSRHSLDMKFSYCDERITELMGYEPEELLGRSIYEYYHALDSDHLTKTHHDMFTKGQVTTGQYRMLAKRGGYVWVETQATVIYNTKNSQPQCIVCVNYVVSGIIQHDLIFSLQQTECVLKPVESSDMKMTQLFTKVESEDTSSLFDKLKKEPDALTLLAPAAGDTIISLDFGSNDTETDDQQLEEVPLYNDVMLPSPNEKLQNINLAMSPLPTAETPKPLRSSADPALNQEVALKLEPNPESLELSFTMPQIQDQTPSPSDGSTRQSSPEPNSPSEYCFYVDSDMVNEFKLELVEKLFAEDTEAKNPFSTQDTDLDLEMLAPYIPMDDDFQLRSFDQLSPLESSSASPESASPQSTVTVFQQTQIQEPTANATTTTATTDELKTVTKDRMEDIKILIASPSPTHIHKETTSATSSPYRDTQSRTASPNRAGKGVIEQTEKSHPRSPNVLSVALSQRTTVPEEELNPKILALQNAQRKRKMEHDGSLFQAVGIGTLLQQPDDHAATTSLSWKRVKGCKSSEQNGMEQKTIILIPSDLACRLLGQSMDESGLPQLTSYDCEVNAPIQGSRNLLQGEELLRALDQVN

By AC50 is commonly meant the midpoint of the concentration-response curve, whichever way the signal moves. Regarding `O=C(O)Cc1ccccc1Nc1c(Cl)cccc1Cl`, in [1], the AC50 is 176 µM (active). Further, the molecule was classed as inactive in assay [2], in assay [3], in [4], in assay [5], in assay [6] and in [7]. Also, the molecule was called inactive in assay [8], in [9], in assay [10], in assay [11], in assay [12] and in assay [13]. Also, the molecule was called inactive in [14], in assay [15], in assay [16] and in [17].
As for `CN1CCN(Cc2cc(-c3ccc4[nH]c(=O)oc4c3)co2)[C@@H](c2ccc(F)cc2)C1`, the outcome in assay [1], in [2], in assay [4], in assay [5], in assay [6] and in assay [7] was inactive. Moreover, the molecule was called inactive in assay [8], in [9], in [10], in assay [18], in assay [12] and in [13]. For the same molecule, in assay [15], the call was inactive. Moreover, the AC50 was 33 µM (active) in assay [3], 18 µM (active) in assay [11], 6.55 µM (active) in [14] and 48.6 µM (active) in assay [17].
On to `CC(C)(C)c1cc(O)c(C(C)(C)C)cc1O`, for which the outcome in assay [1], in assay [2], in [19], in assay [5], in assay [6] and in assay [7] was inactive. Moreover, the call in assay [8], in [18], in assay [13], in assay [14] and in assay [15] was inactive. For the same molecule, the AC50 in [3] was 31.1 µM (active); in assay [4], 31 µM (active); in assay [9], 114 µM (active); in assay [11], 114 µM (active); in [12], 40.6 µM (active); in assay [16], 64.3 µM (active). Further, the concentration at half-maximal activity (AC50) in assay [17] is 39.2 µM (active).
As to `CN[C@H]1CC[C@@H](c2ccc(Cl)c(Cl)c2)c2ccc(S(N)(=O)=O)cc21`, the result in assay [1], in assay [2], in assay [3], in assay [5], in [6] and in [7] was inactive. Moreover, the molecule was classed as inactive in assay [8], in assay [9], in assay [10], in assay [18], in assay [11] and in [12]. The molecule was classed as inactive in assay [13], in assay [14], in assay [15], in [16] and in assay [17].
As for `Nc1ccccc1N`, the outcome in [1], in assay [2], in assay [19], in assay [4], in assay [5] and in assay [6] was inactive. For the same molecule, the result in assay [7], in assay [8], in assay [9], in assay [18], in assay [11] and in assay [12] was inactive. Moreover, the call in [13], in assay [15] and in assay [16] was inactive. Besides, the concentration at half-maximal activity (AC50) in assay [3] is 53.8 µM (active); in assay [14], 41.3 µM (active); in assay [17], 38.2 µM (active).
Regarding `CCCCC(CC)COC(=O)CC(C(=O)OCC(CC)CCCC)S(=O)(=O)O` (configuration not stated), the outcome in assay [1], in [2], in [3], in [19], in assay [4] and in assay [5] was inactive. The molecule was classed as inactive in assay [6], in [7], in [8], in [9], in assay [18] and in assay [11]. Further, the molecule was classed as inactive in [12], in assay [13], in assay [15], in assay [16] and in [17]. Further, the AC50 in assay [14] was 0.000743 µM (active).
In the case of `O=c1c(O)c(-c2ccc(O)c(O)c2)oc2cc(O)cc(O)c12`, the result in assay [1], in assay [2], in assay [3], in assay [5], in assay [6] and in [7] was inactive. For the same molecule, the molecule was called inactive in [8], in assay [9], in assay [11], in assay [12], in assay [13] and in [15]. The result in [17] was inactive. The concentration at half-maximal activity (AC50) in assay [4] is 25.8 µM (active).
As to `CNC(=O)[C@H]1O[C@@H](n2cnc3c(NCc4cc(Cl)ccc4OCc4cc(C)no4)ncnc32)[C@H](O)[C@@H]1N`, the outcome in assay [1], in assay [2], in [3], in assay [19], in assay [5] and in assay [6] was inactive. Also, the molecule was classed as inactive in assay [7], in [8], in assay [9], in assay [10], in assay [18] and in assay [11]. Further, the molecule was classed as inactive in assay [12], in [13], in assay [14], in assay [15], in [16] and in [17].
